PubChem BioAssay AID588849 (Broad Institute, 2011)
Results with a measured potency or affinity are listed apart. Calls of active or inactive are those of the source. The rule behind the calls is not given here.

These compounds were tested against CAAX prenyl protease 2 (Homo sapiens) (UniProt Q9Y256) (assay: human Rce1 protease inhibitors, dose response, biochemical, yeast membranes, quenched-peptide fluorescence, cherry-pick (AID 588849)). Details: yeast membrane fractions expressing human Rce1, quenched-peptide fluorescence, 4 h; series mostly up to 10 µM; activity change, negative = inhibition: at the top concentration.
Chain of CAAX prenyl protease 2 (Homo sapiens) (Q9Y256 whole entry, looked up): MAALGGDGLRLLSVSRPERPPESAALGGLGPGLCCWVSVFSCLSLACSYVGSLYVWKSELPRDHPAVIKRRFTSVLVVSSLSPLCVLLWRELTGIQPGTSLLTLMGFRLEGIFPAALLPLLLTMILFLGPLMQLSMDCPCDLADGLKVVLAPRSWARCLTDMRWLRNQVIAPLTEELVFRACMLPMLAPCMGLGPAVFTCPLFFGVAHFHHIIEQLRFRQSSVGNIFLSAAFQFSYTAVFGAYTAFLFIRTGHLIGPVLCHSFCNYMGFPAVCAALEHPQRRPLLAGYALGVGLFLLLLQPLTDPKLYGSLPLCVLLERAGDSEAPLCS

Activity change, negative = inhibition, inactive:
COc1ccc(OC)c(/C=N/NC(=O)Cn2ccnc2C)c1 -12.8%
COc1cccc(CNc2nc3nc(C)cc(C)n3n2)c1 -12.1%
COc1cc(-c2nc3ccccn3c2/N=C/c2cc(OC)c(OC)c(OC)c2)ccc1O -9.61% [at 3.5 µM]
CCN(CC)Cc1c(O)ccc2c(=O)c(-c3ccccc3OC)coc12 -13.2%
Nc1nnnn1/N=C/c1ccccc1OCc1ccc(Cl)cc1Cl -1.75%
CCNC(=S)NNC(=O)CCn1cc(C)cn1 -13.4%
CCCCN(CC)CCNC(=O)c1cc2c(-c3ccc(Cl)cc3)nn(C)c2s1 0.506%
N#CC(/C(=N/S(=O)(=O)c1cccs1)c1ccccc1)c1nc2ccccc2[nH]1 (centres undefined) -7.48%
Cc1cccc(NC(=O)C2(c3ccc([N+](=O)[O-])cc3)CCCC2)c1 8.88%
COc1ccc(OC)c(Cc2nnc(CCC(=O)N3CCN(C4CCCC4)CC3)o2)c1 -17.8%
COc1ccc(C(=O)/C=C/c2ccc(OC)cc2OC)c(O)c1 -13%
COc1ccc(-n2nc(C(=O)NCC(=O)N3CCC(C)CC3)c3ccccc3c2=O)cc1 -6.65%
OC1CCN(C(c2ccc3ncccc3c2)c2nnnn2C2CCCCC2)CC1 (centres undefined) 14.4%
COCCNc1nc(N)c([N+](=O)[O-])c(N2CCCCCC2)n1 6.94%
O=C(COc1ncnc2cc([N+](=O)[O-])ccc12)NC(=O)NC1CCCCC1 0.658%
CC1CCc2c(sc(NC(=O)COC(=O)c3ccccc3NCc3ccco3)c2C#N)C1 (centres undefined) 51.9%
CCSCCOC(=O)C1=C(C)NC(=O)NC1c1ccccc1 (centres undefined) -11.6%
O=C(C[n+]1cc2ccccc2c2ccccc21)c1ccccc1 -26.3%
CCN(C(=O)COC(=O)c1cc(-c2cccs2)nc2ccccc12)C1CCS(=O)(=O)C1 (centres undefined) -10.1%
O=C(O)CCc1nc2cc(C(F)(F)F)ccc2n(Cc2ccccc2)c1=O -9.89%
O=C(COC(=O)c1ccccc1Cc1ccccc1)NC1CCS(=O)(=O)C1 (centres undefined) -12.4%
CC(C)[C@H](NC(=O)OCc1ccccc1)C(=O)OCC(=O)Nc1c(F)cccc1F -6.6% [at 3.5 µM]
Cc1ccc(NS(=O)(=O)c2ccc(NC(=O)N3CCCCC3)cc2)cc1 5.86%
c1ccc(-n2nnnc2SCc2cn3cccnc3n2)cc1 -12.3%
Cc1cc(OCC(=O)N2CCC(C(=O)O)CC2)c2c(C)cc(=O)oc2c1 -17.5%
CCN(CC)CCN(C(=O)c1ccc2ccccc2c1)c1nc2cc3c(cc2s1)OCO3 -4.2%
CSC[C@H](NC(=O)COc1cc2c(c3oc(=O)cc(C)c13)CCC(C)(C)O2)C(=O)O 8.43%
CC(Cc1cccs1)NC(=O)Nc1ccc([N+](=O)[O-])cc1 (centres undefined) -3.92%
O=C(Nc1ccccc1N1CCOCC1)C1CCN(S(=O)(=O)c2ccc(F)cc2)CC1 -4.31%
CCC(=O)Nc1cc(-c2nn(CC(=O)N3CCCCC3)c(=O)c3ccccc23)ccc1N1CCOCC1 -1.37%
CCOc1cc(CNC2CCCC2)ccc1OCc1ccccc1Cl 1.14%
Cc1nc(SC(C(=O)c2ccccc2)c2ccccc2)nc2ccccc12 (centres undefined) -3.28%
CCOC(=O)C1CCCN(C(=O)CCn2nnnc2CN2CCOCC2)C1 (centres undefined) -23%
Nc1nonc1-n1nnc(C(=O)N/N=C/c2ccoc2)c1CSc1ccccc1 -26.2%
COc1ccc(CC(=O)OCC(=O)Nc2ccc(Br)cc2)cc1 -9.13%
COc1ccc(-c2c(-c3ccsc3)oc3ccc(N4CCOCC4)cc23)cn1 -11.9%
COc1cc2ccccc2cc1C(=O)N(CCN(C)C)c1nc2ccc(C)cc2s1 -32.8%
COc1ccc(/C=N/NC(=O)c2ccc(Cl)cc2)cc1COC(C)=O -20.8%
COc1cc2c(cc1OC)C(C)N(C(=O)CCNC(=O)c1ccccc1)CC2 (centres undefined) -20%
